Measurements published in PubChem BioAssay AID1159580 (chemical genetic matrix, 2015).
Values joined by “and” are separate entries in the source; they are usually repeats but may differ in a detail not shown here. Equal entries are not always repeated. Screen size: about 5,500 compounds; about 2,000 (36%) were called active. Not shown: some 18% with an inconclusive outcome. Rule as the data show it: active = normalized growth mostly below about 0.91 (no sharp cut-off); inconclusive = no clear call, values can overlap the other calls; inactive = mostly above about 0.92. The list shows a part of the results. Some compounds were tested as several samples or in several runs, with calls that do not always agree.

Experiment: chemical genetic growth profiling, strain panel (AID 1159580);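 also: tested at 20 µM; growth read once vehicle control cultures reached saturation at 30 °C; 1 = growth at the plate median or of vehicle wells; lower values mean less growth of the strain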
Conditions: growth OD

Measured: normalized growth

CC(C)COCC(CN(Cc1ccccc1)c1ccccc1)N1CCCC1 (stereo not given)
active: S. cerevisiae deletion strains, locus YKR001C, strain vps1, stronger effect = lower value 0.793 | S. cerevisiae deletion strains, locus YLR058C, strain SHM2, stronger effect = lower value 0.858 | S. cerevisiae deletion strains, locus YLR262C, strain YPT6, stronger effect = lower value 0.59 | S. cerevisiae deletion strains, locus YLR342W, strain FKS1 (second series), stronger effect = lower value 0.707 | S. cerevisiae deletion strains, locus YLR418C, strain cdc73, stronger effect = lower value 0.698 | S. cerevisiae deletion strains, locus YML032C, strain rad52, stronger effect = lower value 0.904 | S. cerevisiae deletion strains, locus YMR223W, strain ubp8, stronger effect = lower value 0.894 | S. cerevisiae deletion strains, locus YNL067W, strain RPL9B, stronger effect = lower value 0.843 | S. cerevisiae deletion strains, locus YNL153C, strain GIM3, stronger effect = lower value 0.823 | S. cerevisiae deletion strains, locus YNL233W, strain BNI4, stronger effect = lower value 0.781 | S. cerevisiae deletion strains, locus YNR052C, strain pop2, stronger effect = lower value 0.887 | S. cerevisiae deletion strains, locus YOL006C, strain TOP1, stronger effect = lower value 0.242 | S. cerevisiae deletion strains, locus YPL055C, strain LGE1, stronger effect = lower value 0.653 | S. cerevisiae deletion strains, locus YPR163C, strain tif3, stronger effect = lower value 0.792 | S. cerevisiae strains, strain wild type, stronger effect = lower value 0.878
inactive: S. cerevisiae deletion strains, locus YKL009W, strain mrt4, stronger effect = lower value 0.935 | S. cerevisiae deletion strains, locus YKL068W, stronger effect = lower value 0.989 | S. cerevisiae deletion strains, locus YKL085W, strain MDH1 (second series), stronger effect = lower value 0.979 | S. cerevisiae deletion strains, locus YKL085W, strain MDH1, stronger effect = lower value 0.979 | S. cerevisiae deletion strains, locus YKL160W, strain elf1, stronger effect = lower value 1.02 | S. cerevisiae deletion strains, locus YKL190W, strain CNB1, stronger effect = lower value 0.923 | S. cerevisiae deletion strains, locus YKR026C, strain gcn3, stronger effect = lower value 1.03 | S. cerevisiae deletion strains, locus YKR091W, strain srl3, stronger effect = lower value 1.02 | S. cerevisiae deletion strains, locus YLL001W, strain dnm1, stronger effect = lower value 1.03 | S. cerevisiae deletion strains, locus YLL026W, stronger effect = lower value 1.02 | S. cerevisiae deletion strains, locus YLL041C, strain sdh2, stronger effect = lower value 1.05 | S. cerevisiae deletion strains, locus YLR027C, strain aat2, stronger effect = lower value 1.01 | S. cerevisiae deletion strains, locus YLR039C, strain RIC1, stronger effect = lower value 0.705 | S. cerevisiae deletion strains, locus YLR102C, strain apc9, stronger effect = lower value 0.989 | S. cerevisiae deletion strains, locus YLR113W, strain HOG1, stronger effect = lower value 1.01 | S. cerevisiae deletion strains, locus YLR221C, strain rsa3, stronger effect = lower value 0.996 | S. cerevisiae deletion strains, locus YLR258W, strain gsy2, stronger effect = lower value 1.03 | S. cerevisiae deletion strains, locus YLR262C, strain YPT6 (second series), stronger effect = lower value 1.01 | S. cerevisiae deletion strains, locus YLR268W, strain sec22, stronger effect = lower value 0.935 | S. cerevisiae deletion strains, locus YLR320W, strain mms22, stronger effect = lower value 0.948 | S. cerevisiae deletion strains, locus YLR330W, strain CHS5, stronger effect = lower value 0.95 | S. cerevisiae deletion strains, locus YLR342W, strain FKS1, stronger effect = lower value 1 | S. cerevisiae deletion strains, locus YLR357W, strain rsc2, stronger effect = lower value 1.01 | S. cerevisiae deletion strains, locus YLR370C, strain arc18, stronger effect = lower value 1.04 | S. cerevisiae deletion strains, locus YLR371W, strain rom2, stronger effect = lower value 0.961 | S. cerevisiae deletion strains, locus YLR384C, strain iki3, stronger effect = lower value 1.03 | S. cerevisiae deletion strains, locus YML016C, strain PPZ1, stronger effect = lower value 0.973 | S. cerevisiae deletion strains, locus YML120C, strain ndi1, stronger effect = lower value 1.05 | S. cerevisiae deletion strains, locus YML124C, strain tub3, stronger effect = lower value 0.989 | S. cerevisiae deletion strains, locus YMR058W, strain fet3, stronger effect = lower value 0.997 | S. cerevisiae deletion strains, locus YMR078C, strain ctf18, stronger effect = lower value 0.986 | S. cerevisiae deletion strains, locus YMR125W, strain sto1, stronger effect = lower value 1.03 | S. cerevisiae deletion strains, locus YMR129W, stronger effect = lower value 1.02 | S. cerevisiae deletion strains, locus YMR205C, strain PFK2, stronger effect = lower value 1.02 | S. cerevisiae deletion strains, locus YMR231W, strain pep5, stronger effect = lower value 1.04 | S. cerevisiae deletion strains, locus YMR307W, strain GAS1, stronger effect = lower value 0.726 | S. cerevisiae deletion strains, locus YNL071W, strain lat1, stronger effect = lower value 1.03 | S. cerevisiae deletion strains, locus YNL128W, strain TEP1, stronger effect = lower value 0.981 | S. cerevisiae deletion strains, locus YNL175C, strain NOP13, stronger effect = lower value 1 | S. cerevisiae deletion strains, locus YNL183C, strain NPR1, stronger effect = lower value 0.935 | S. cerevisiae deletion strains, locus YNL197C, strain WHI3, stronger effect = lower value 1.02 | S. cerevisiae deletion strains, locus YNL209W, strain ssb2, stronger effect = lower value 1.03 | S. cerevisiae deletion strains, locus YNL224C, strain SQS1, stronger effect = lower value 1.01 | S. cerevisiae deletion strains, locus YNL248C, strain rpa49, stronger effect = lower value 1.02 | S. cerevisiae deletion strains, locus YNL250W, strain rad50, stronger effect = lower value 0.957 | S. cerevisiae deletion strains, locus YNL271C, strain bni1, stronger effect = lower value 0.992 | S. cerevisiae deletion strains, locus YNL298W, strain CLA4, stronger effect = lower value 0.994 | S. cerevisiae deletion strains, locus YNL307C, strain MCK1, stronger effect = lower value 0.965 | S. cerevisiae deletion strains, locus YNL322C, strain KRE1 (second series), stronger effect = lower value 1.06 | S. cerevisiae deletion strains, locus YNL322C, strain KRE1, stronger effect = lower value 1 | S. cerevisiae deletion strains, locus YNR049C, strain mso1, stronger effect = lower value 1.02 | S. cerevisiae deletion strains, locus YOL012C, strain htz1 0.611 | S. cerevisiae deletion strains, locus YOL147C, strain pex11, stronger effect = lower value 0.989 | S. cerevisiae deletion strains, locus YOR001W, strain rrp6, stronger effect = lower value 1.01 | S. cerevisiae deletion strains, locus YOR061W, strain CKA2, stronger effect = lower value 0.93 | S. cerevisiae deletion strains, locus YOR069W, strain VPS5, stronger effect = lower value 0.983 | S. cerevisiae deletion strains, locus YOR070C, strain gyp1, stronger effect = lower value 1.02 | S. cerevisiae deletion strains, locus YOR080W, strain dia2, stronger effect = lower value 1.06 | S. cerevisiae deletion strains, locus YOR083W, strain WHI5 (second series), stronger effect = lower value 1.03 | S. cerevisiae deletion strains, locus YOR083W, strain WHI5, stronger effect = lower value 0.967 | S. cerevisiae deletion strains, locus YOR106W, strain vam3, stronger effect = lower value 1.03 | S. cerevisiae deletion strains, locus YOR136W, strain idh2, stronger effect = lower value 0.954 | S. cerevisiae deletion strains, locus YOR144C, strain elg1, stronger effect = lower value 0.99 | S. cerevisiae deletion strains, locus YOR184W, strain ser1, stronger effect = lower value 0.888 | S. cerevisiae deletion strains, locus YOR231W, strain MKK1, stronger effect = lower value 0.982 | S. cerevisiae deletion strains, locus YOR265W, strain rbl2, stronger effect = lower value 1.02 | S. cerevisiae deletion strains, locus YOR270C, strain vph1, stronger effect = lower value 0.972 | S. cerevisiae deletion strains, locus YOR290C, strain snf2, stronger effect = lower value 1.02 | S. cerevisiae deletion strains, locus YOR316C, strain cot1, stronger effect = lower value 0.979 | S. cerevisiae deletion strains, locus YPL051W, strain arl3, stronger effect = lower value 0.99 | S. cerevisiae deletion strains, locus YPL078C, strain atp4, stronger effect = lower value 1.04 | S. cerevisiae deletion strains, locus YPL106C, strain sse1, stronger effect = lower value 1.06 | S. cerevisiae deletion strains, locus YPL240C, strain hsp82, stronger effect = lower value 1.02 | S. cerevisiae deletion strains, locus YPL241C, strain CIN2, stronger effect = lower value 0.98 and 1 | S. cerevisiae deletion strains, locus YPL256C, strain CLN2, stronger effect = lower value 0.98 | S. cerevisiae deletion strains, locus YPR119W, strain clb2, stronger effect = lower value 0.989 | S. cerevisiae deletion strains, locus YPR141C, strain kar3, stronger effect = lower value 0.984 | S. cerevisiae deletion strains, locus YPR167C, strain met16, stronger effect = lower value 0.988 | S. cerevisiae deletion strains, strain wtn01, stronger effect = lower value 0.912
0.798 (active) and 1.01 (inactive): S. cerevisiae deletion strains, locus YJR075W, strain HOC1, stronger effect = lower value
